Data on 31 compounds can be found in PubChem BioAssay (Tox21).

Assay [1] in a line: qHTS assay to identify small molecule antagonists of the glucocorticoid receptor (GR) signaling pathway - cell viability counter screen (AID 720693). Further: nearly all actives have a fitted effect of over 55% in size.
Assay [2] is described as follows: qHTS assay for identifying genotoxic compounds that show differential cytotoxicity against isogenic chicken DT40 cell lines with known DNA damage response pathways - wild type cell line (AID 743012). Further: nearly all actives have a fitted effect of over 60% in size. Further: potency means the concentration at half of the fitted maximal effect. A digest of the protocol:
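Viability by ATP luminescence (CellTiter-Glo, 30 min RT) after 40 h compound treatment at 37 C/5% CO2, using 300 parental DNA repair-proficient DT40 cells per well.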
On the technique in general: In qHTS, concentration-response curves come from the screen itself.

The nature of assay [3]: qHTS assay for identifying genotoxic compounds that show differential cytotoxicity against isogenic chicken DT40 cell lines with known DNA damage response pathways - Rev3 mutant cell line (AID 743014). Further: nearly all actives have a fitted effect of over 55% in size. Further: potency means the concentration at half of the fitted maximal effect.
Assay [4] in a line: qHTS assay for identifying genotoxic compounds that show differential cytotoxicity against isogenic chicken DT40 cell lines with known DNA damage response pathways - Rad54/Ku70 mutant cell line (AID 743015). Further: nearly all actives have a fitted effect of over 60% in size. Further: potency means the concentration at half of the fitted maximal effect.
Assay [5] is described as follows: qHTS assay to identify small molecule antagonists of the androgen receptor (AR) signaling pathway - cell viability counter screen (AID 743033; further: nearly all actives have a fitted effect of over 45% in size).
Assay [6] in a line: qHTS assay to identify small molecule antagonists of the androgen receptor (AR) signaling pathway using the MDA cell line - cell viability counter screen (AID 743041; further: nearly all actives have a fitted effect of over 45% in size). A digest of the protocol:
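Cytotoxicity counter screen: MDA-kb2 AR-luc cells, compound + R1881, 16 h, 37C, 0% CO2; CellTiter-Fluor added at 15.5 h, fluorescence read after 30 min.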

Values joined by “and” are separate entries in the source; they are usually repeats but may differ in a detail not shown here. Equal values may be shown once. Results filed as inconclusive are left out. A structure can be active in one record and inactive in another. Active and inactive are the calls of the source. The call rests on the fitted dose curve; in most records, active means well fitted curve in the direction sought with a large enough effect in the repeat runs; inconclusive means weak or mixed curves; inactive means no such curve, though single readings can be large; an effect the other way counts as inactive or inconclusive.

For `O=C1CCCCCCCCCCC1`, the Potency result in assay [1], in assay [2], in assay [3], in assay [4], in assay [5] and in assay [6] was “inactive” in each case.
Turning to `CC/C(C)=N/O`, the Potency result in assay [1], in assay [2], in assay [3], in assay [4], in assay [5] and in assay [6] was “inactive” in each case.
`COc1cc(NC(=O)CC(C)=O)c(OC)cc1Cl`: the Potency result in assay [1], in assay [2], in assay [3], in assay [4], in assay [5] and in assay [6] was “inactive” each time.
Turning to `CC(C)=CCC/C(C)=C/C=O`, the Potency result in assay [1], in assay [2], in assay [3], in assay [4], in assay [5] and in assay [6] was “inactive” each time.
As to `CC(O)CNCC(C)O` (stereo not given), the Potency result in assay [1], in assay [2], in assay [3], in assay [4], in assay [5] and in assay [6] was “inactive” in each case.
Regarding `Cc1cc(C)c(O)c(C)c1`, the Potency entry in assay [1], in assay [2], in assay [3], in assay [4], in assay [5] and in assay [6] was “inactive” in each case.
For the compound `N[C@@H](Cc1cc(I)c(Oc2ccc(O)c(I)c2)c(I)c1)C(=O)O`, the Potency result in assay [1], in assay [4], in assay [5] and in assay [6] was “inactive” each time. In addition, the Potency was 29.8 µM (active) and inactive in assay [2]; 23.7 µM (active) and inactive in assay [3].
In the case of `Cc1cc(C)cc(O)c1`, the Potency entry in assay [1], in assay [2], in assay [3], in assay [4], in assay [5] and in assay [6] was “inactive” in each case.
As to `Cc1cc(CC(=O)O)n(C)c1C(=O)c1ccc(Cl)cc1`, the Potency entry in assay [1], in assay [2], in assay [3], in assay [4], in assay [5] and in assay [6] was “inactive” each time.
`CCCOC(=O)NCCCN(C)C`: the Potency entry in assay [1], in assay [2], in assay [3], in assay [4], in assay [5] and in assay [6] was “inactive” throughout.
With `NC(=O)c1ncn([C@@H]2O[C@H](CO)[C@@H](O)[C@H]2O)n1`, the Potency entry in assay [1], in assay [5] and in assay [6] was “inactive” throughout. Further, the Potency in assay [2] is 668 nM (active) and 5.12 µM (active); in assay [3], 750 nM (active) and 1.62 µM (active); in assay [4] it was 1.68 µM (active) and 4.07 µM (active).
For `CN1Cc2c(N)cccc2C(c2ccccc2)C1` (stereo not given), the Potency entry in assay [1], in assay [2], in assay [5] and in assay [6] was “inactive” each time. In addition, the Potency result is “inactive and 61.1 µM (active)” in assay [3]; “inactive and 54.5 µM (active)” in assay [4].
On to `C[n+]1ccn(CCO)c1`, for which the Potency result in assay [1], in assay [2], in assay [3], in assay [4], in assay [5] and in assay [6] was “inactive” in each case.
As to `O=C(O)C1=NN(c2ccc(S(=O)(=O)O)cc2)C(=O)C1`, the Potency result in assay [1], in assay [2], in assay [3], in assay [4], in assay [5] and in assay [6] was “inactive” in each case.
On to `C=CC(C)(C)C`, for which the Potency entry in assay [1], in assay [2], in assay [3], in assay [4], in assay [5] and in assay [6] was “inactive” in each case.
On to `O=C1O[C@H]([C@H](O)CO)C(O)=C1O`, for which the Potency entry in assay [1], in assay [2], in assay [3], in assay [4], in assay [5] and in assay [6] was “inactive” in each case.
On to `CC1=CC(=O)CC(C)(C)C1`, for which the Potency entry in assay [1], in assay [2], in assay [3], in assay [4], in assay [5] and in assay [6] was “inactive” throughout.
Regarding `CCCCCCCC(=O)O`, the Potency entry in assay [1], in assay [2], in assay [3], in assay [4], in assay [5] and in assay [6] was “inactive” in each case.
In the case of `CCN(CC)CCNC(=O)c1ccc(N)cc1`, the Potency result in assay [1], in assay [2], in assay [3], in assay [4], in assay [5] and in assay [6] was “inactive” throughout.
On to `O=Cc1ccc(CO)o1`, for which the Potency result in assay [1], in assay [2], in assay [3], in assay [4], in assay [5] and in assay [6] was “inactive” in each case.
On to `CN1CCCC1=O`, for which the Potency entry in assay [1], in assay [2], in assay [3], in assay [4], in assay [5] and in assay [6] was “inactive” in each case.
Turning to `OCCOCCOCCOCCOCCO`, the Potency entry in assay [1], in assay [2], in assay [4], in assay [5] and in assay [6] was “inactive” in each case. In addition, the Potency entry in assay [3] is “inactive and 24.3 µM (active)”.
With `CC(=O)C(C)C`, the Potency entry in assay [1], in assay [2], in assay [3], in assay [4], in assay [5] and in assay [6] was “inactive” throughout.
For `COc1ccc([C@@H]2CC(=O)c3c(O)cc(O[C@@H]4O[C@H](CO[C@@H]5O[C@@H](C)[C@H](O)[C@@H](O)[C@H]5O)[C@@H](O)[C@H](O)[C@H]4O)cc3O2)cc1OC`, the Potency entry in assay [1], in assay [2], in assay [3], in assay [4], in assay [5] and in assay [6] was “inactive” throughout.
For `CC(C)(C)NC[C@H](O)COc1nsnc1N1CCOCC1`, the Potency result in assay [1], in assay [2], in assay [3], in assay [4], in assay [5] and in assay [6] was “inactive” throughout.
Turning to `CCOC(=O)CC(=O)OCC`, the Potency entry in assay [1], in assay [2], in assay [3], in assay [4], in assay [5] and in assay [6] was “inactive” each time.
Take `O=c1c(O)c(-c2ccc(O)c(O)c2)oc2cc(O)cc(O)c12`: the Potency entry in assay [1], in assay [5] and in assay [6] was “inactive” throughout. Moreover, the Potency in assay [3] was 54.5 µM (active) and 27.5 µM (active) and 61.1 µM (active); in assay [4] it was 30.7 µM (active) and 24.5 µM (active) and 61.1 µM (active).
On to `Cc1cccc(C)c1[N+](=O)[O-]`, for which the Potency entry in assay [1], in assay [2], in assay [3], in assay [4], in assay [5] and in assay [6] was “inactive” in each case.
In the case of `N#CCC(=O)O`, the Potency result in assay [1], in assay [2], in assay [3], in assay [4], in assay [5] and in assay [6] was “inactive” throughout.
In the case of `NC(N)=S`, the Potency entry in assay [1], in assay [2], in assay [3], in assay [4], in assay [5] and in assay [6] was “inactive” in each case.
As for `Cc1ccccc1C=O`, the Potency result in assay [1], in assay [2], in assay [3], in assay [4], in assay [5] and in assay [6] was “inactive” in each case.
